# Data: the supplement of paper PMC11417369
# The full ranking holds about 25,000 sequences; the median of “ln(normalized median fluorescence intensity)” is about 7.1, and the highest 2% start at about 10. This is one part of a sample in which the highest values are shown more often than they occur.
# Test system: PfSIP2 AP2 domain 1 (GST-tagged)
# Test: gcPBM binding intensity (ln(normalized median fluorescence intensity)); higher = stronger DNA binding
# In short: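 Binding intensity is defined as the maximum Masliner-normalised natural-log median intensity across replicate spots for either probe orientation. It was measured on an Agilent 4 × 180k array of primer-extended double-stranded 36-bp intergenic genomic probes and negative controls, to which GST-tagged P. falciparum DNA-binding domains made in E. coli were applied for 1 h in 1× PBS with 1% milk, 0.2 mg/ml BSA, 0.5% salmon testes DNA and 0.03% Triton X-100. Detection was by Alexa488 anti-GST antibody and scanning at 488 nm.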
row,Sequence,gcPBM binding intensity (ln)
1,TTTCCTCATTTTATCATACACACTTGTTTATATGTG [CACACA_site8202],6.92
2,CAAATAATATTATGAAGTACTTCAAATTTTGAAAGA [XGTACX_site2530],6.98
3,AAAATTTATAGTATGGTGCATAAAAATATATATATA,10.3
4,ATTTATATATATGTATGTACGTATGTGTGTATATGT [XGTACX_site7587],7.73
5,ACATTGCACCCGTGCACACATAGAAAAATAATTCTT [CACACA_site409],12.2
6,TCTATATAATACCAATGTACATAGTTTTAAGCATAA [XGTACX_site1889],6.93
7,TATTTTATATGATAGGTGCATTTTTTTTTTTTTTTT [GTGCAC_site9757],10.8
8,AAACCCTATTCAATGCAATAATTTTATAATTTTTTT [TGCATGCA_negctrl_site434],6.91
9,ATATTACTAATTAATGGTACACGTTATAATAAACTA [XGTACX_site7051],7.12
10,ATATGTAGAAGTAATGCACACATATGTATATATATA [CACACA_site8796],8.38
11,TATATCTGTTTATATTGTACACATATATATATATAT [XGTACX_site714],9.28
12,ATACACACAGCCTAAACATGCATATAGAAAAAAGAA [TGCATGCA_site1028],7.4
13,TTTAAAAAAAATATGTGTACTTAATATTTTCATATA [XGTACX_site7421],6.78
14,TATATATATATATAGGTGCAATATTGAAAAAATATC [GTGCAC_site9535],9.82
15,TGTCTTGTAAATTATTGTACTATTTAAAGTATACAA [XGTACX_site7864],7.21
16,TATATATATAAATGAATGCACTTTAGAAAAAAGTAC,8.52
17,AAACATAAATTTTATTGTACATTATATAGAATTTTC [XGTACX_site576],6.81
18,TTTATCTAAATATGTGTGCACTCGTTAATTTTTTTT,10.5
19,TATTAATATTTACACACATGCGCACACATAAATAAA [TGCATGCA_site609],9.31
20,TCCTATGATGATGATAGTACATATGAGTTCAAAAAA [XGTACX_site273],6.81

row,Sequence,gcPBM binding intensity (ln)
1,ATTCACAAATATATGGTGCATAATATATATATATAT [GTGCAC_site9674],10.6
2,TGATATAAAATTAAAGTGCAAAAAAAAAATAAAAAA,8.36
3,TATACAGATAAATACACACACACATATATATATATA [CACACA_site4845],9.39
4,TTATTTTAATAACCTACACACATTTTGTATATTTTA [CACACA_site4000],6.81
5,ATTTTATGTTGAAAGTGTACGTATTAATATGTAGAA [XGTACX_site245],7.34
6,AATATATTTTCCTGCAAACACACATATAAATGTGTA [CACACA_site532],6.96
7,AAAGAAATAAGGTGCACACATATACATATATATATA [CACACA_site429],11.9
8,AACCATTTTAAATATGCACACAGATGCACTAACACA [CACACA_site8565],11
9,TACATATTGATATATACACACAAAAAAATAAATTCT [CACACA_site6198],7
10,CATGTATGTACCATGGTGCAACAATATTTTTAACAA [GTGCAC_site9597],10.6
11,TTATTTAAAAAATTTTTAAATATACAAAAAAAAAAA [TGCATGCA_negctrl_site464],6.88
12,ACAATATTTTTTTATAAACACACATATATATAAATA [CACACA_site9175],7.18
13,ATATATATATATGTAGTGCATTTTATATATAATATT,9.01
14,AATAGTCGTGTGCATACACACCTTAACTATAATATA [CACACA_site6636],7.41
15,AAGATCGCATGAAATGAACACACATAAAAAAAATAT [CACACA_site9353],7.05
16,TGAACACACGAGCACACACACACATCTATATTTATA [CACACA_site6607],7.22
17,ATTTTTTTTTTTTTTTTGGGGGGGTATACTTTTAAA [CACACA_negctrl_site1020],10.7
18,TTTTTTTTTTTTTTATGTACACATCTAAAAAAAAGG [XGTACX_site2067],7.43
19,GGTATATATTCTATCACACATATTTCCATGAAAATA [CACACA_site4728],7.29
20,AAATGAATATTCATAGTGCAATATATAAATGAAAAT,7.94

row,Sequence,gcPBM binding intensity (ln)
1,TTTTTTGTTTGAATGGTGCATTTTGTAATTATATTT,10.6
2,ATGAATAAATTAAAAATGCACACTTTGATGGGTACA [CACACA_site2157],7.46
3,TGTAGAAATGGGTGCACACACATATAAAATCTATAT [CACACA_site7224],12.2
4,ACATATATATATTTATATATATATATATATATGTGA [CACACA_negctrl_site613],7.44
5,AAAATTATACACACACGTACATATAAATAGAAATAT [XGTACX_site1753],7.12
6,TAAGAAATAAATAGTACACACATAGACACCCACCGA [CACACA_site1516],7.3
7,TAAATAGGAAAACCTATACACACTTTAAAAAAAATA [CACACA_site1621],6.75
8,TTAATATTGTATTTCACACATAATTTAATATACTCA [CACACA_site5678],6.87
9,TACCACATCGGTAAATGTACTTATAAAAAAAAAAAA [XGTACX_site3364],6.83
10,AAAAAAAGAAAAATTGCACACACTTATAAAAATATA [CACACA_site4014],6.99
11,ACCATATAAAGTTAGGTGCATTTGTATGTATCTTAC,9.18
12,CAGGTGCACTATATTACACACGCTTCTTTTTTTTTA [CACACA_site2069],12.4
13,GTATAATATTTTAATGCACACACACTAATAAAAAAA [CACACA_site8939],7.65
14,AATGTAGAAATGGGTGCACACACATATATAATATAT [CACACA_site8799],11.7
15,AATATTGCACCATTTTGTACATAATATATTCAAATA [XGTACX_site475],10.7
16,ATACTTTTATTTTTGGTGCATATATCATGTAGACGT,10.2
17,TAAGAAATAAATAGTACACACATAGACACCCACCCA [CACACA_site8429],7.39
18,GCACTAAAAAAATAAACACACAGATTTATATAATAT [CACACA_site1381],6.83
19,AAGACAATATATGCAGTGCATATACATACATATATA,8.3
20,CCTTTATAAAAAAGTAGTACACAATGAATTTATAAT [XGTACX_site5523],7.1
